Where “and” joins values, the source holds several entries; their conditions need not be identical. Equal values may be shown once. Results filed as inconclusive are left out. Calls of active or inactive are those of the source. The call rests on the fitted dose curve; in most records, active means well fitted cell-killing curve with a large enough effect in the repeat runs; inconclusive means weak or mixed curves, or effect the other way; inactive means flat fitted curve, though single readings scatter.
Potency means the concentration at half of the fitted maximal effect.

The nature of this assay: qHTS RealTime-Glo MT Cell Viability Assay in HEK293 cells - 32 hour (AID 1224868). Further: nearly all actives have a fitted effect of over 50% in size. The note with it: RealTime-Glo luminescence; series mostly up to 76.8 µM. The text has this: National Center for Advancing Translational Sciences [NCATS]
NIH Chemical Genomics Center [NCGC]
U.S. Environmental Protection Agency [EPA]
National Institutes of Environmental Health Sciences [NIEHS]
National Toxicology Program [NTP]
U.S. Food and Drug Administration [FDA]
Measure of cell viability is critical in the cell-base assay. Analysis of cell viability is necessary for the characterization of cell responses to cytotoxic drugs and environmental stress. A RealTime-Glo MT Cell Viability Assay to monitor cell viability in real time of continues cell culture during 40 hours of compound treatment was used to screen Tox21 10K library compounds in Hek293 cells. The RealTime-Glo MT Cell Viability Assay is a nonlytic, homogeneous, bioluminescent method to measure cell viability in real time using a simple, plate-based method. The assay involves adding NanoLuc luciferase and a cell-permeant prosubstrate to cells in culture. Viable cells reduce the proprietary prosubstrate to generate a substrate for NanoLuc luciferase. This substrate diffuses from cells into the surrounding culture medium, where it is rapidly used by the NanoLuc Enzyme to produce a luminescent signal. The signal correlates with the number of viable cells, making the assay well suited for cytotoxicity studies.
Tox21 Assay Protocol Summary:
The mixture of Hek293 cell suspension and reagents were dispensed at 600cells/6 ul/well in 1536-well tissue culture treated black solid bottom plates using a Multidrop dispenser. After the assay plates were incubated at a 37 C/5% CO2 incubator for 5 hours, 23 nL of compounds dissolved in DMSO, positive and negative controls was transferred to the assay plate by a pintool work station. The plates were incubated at 37 C for 40 hours. The luminescence intensity were measured at 0h, 8h, 16h, 24h, 32h and 40h time points using ViewLux plate reader during compound treatment.
Background: In qHTS, concentration-response curves come from the screen itself.
Take `C/C=C(\C)C(=O)OCc1ccccc1`: the Potency entry is “inactive”.

On to `OCCCCCCCCCCCCBr`, for which the Potency was 9.92 µM (active).

Regarding `CC(=O)OCC(C)OC(C)=O` (stereo not given), the Potency entry is “inactive”.

`CC(C)C(C)(C)C(C)(C)C(C)(C)S`: the Potency entry is “inactive”.

With `CCOc1nc2cccc(C(=O)OC(C)OC(=O)OC3CCCCC3)c2n1Cc1ccc(-c2ccccc2-c2nn[nH]n2)cc1` (stereo not given), the Potency was 9.76 µM (active).

For `O=[N+]([O-])c1ccccc1Nc1ccccc1`, the Potency entry is “inactive”.

Regarding `OCCN1CCN(CC/C=C2/c3ccccc3Sc3ccc(C(F)(F)F)cc32)CC1`, the Potency was 19 µM (active).

`N=C1N=C(N)c2cc3ccccc3cc21`: the Potency was 19.5 µM (active).

`CCCCCCCC[P+](CCCCCCCC)(CCCCCCCC)CCCCCCCC`: the Potency was 0.434 µM (active).

Consider `Cc1cc(CCN2CCN(c3nsc4ccccc34)CC2)cc2c1NC(=O)CC2(C)C`, for which the Potency was 7.76 µM (active).

Consider `O=C(Nc1cccc(Cl)c1)OCC#CCCl`, for which the Potency was 49 µM (active).

For the compound `CCCCCCCCCCC=O`, the Potency entry is “inactive”.

Consider `CC(=O)SC[C@@H](Cc1ccccc1)C(=O)NCC(=O)OCc1ccccc1`, for which the Potency result was “inactive”.

As for `On1ccccc1=S`, the Potency is 4.32 µM (active).

Consider `Cc1cccc(S(=O)(=O)O)c1C`, for which the Potency entry is “inactive”.

Turning to `CN(C)c1ccc(SC#N)cc1`, the Potency result was “inactive”.

On to `CCCCCCCCCCCCCCCC(=O)OC[C@H](O)[C@H]1OC(=O)C(O)=C1O`, for which the Potency entry was “inactive”.

Regarding `CC/C(=C(\c1ccc(O)cc1)c1ccc(OCCN(C)C)cc1)c1ccccc1`, the Potency is 19.5 µM (active).

Take `Cc1onc(-c2ccccc2Cl)c1C(=O)N[C@@H]1C(=O)N2[C@@H]1SC(C)(C)[C@@H]2C(=O)O`: the Potency entry is “inactive”.

With `O=C(c1ccc(O)cc1O)c1ccc(O)cc1O`, the Potency result is “inactive”.

Take `CCCCCCCCCCCCCCCC[N+](C)(C)CCN(Cc1ccc(OC)cc1)c1ncccn1`: the Potency was 0.952 µM (active).

For the compound `C[C@@H]1C[C@H]2[C@@H]3CCC4=CC(=O)C=C[C@]4(C)[C@@]3(Cl)[C@@H](O)C[C@]2(C)[C@@]1(OC(=O)c1ccco1)C(=O)CCl`, the Potency entry is “inactive”.

Consider `Cc1cccc(CN2CCN(C(c3ccccc3)c3ccc(Cl)cc3)CC2)c1` (stereo not given), for which the Potency entry is “inactive”.

`CC1(C)CCC(C)(C)c2cc(C(=O)Nc3ccc(C(=O)O)cc3)ccc21`: the Potency result is “inactive”.

On to `Oc1ccc(C2(c3ccc(O)cc3)CC3CC2C2CCCC32)cc1` (stereo not given), for which the Potency was 41.9 µM (active).

For `CCCCCCCCOC(=O)c1ccc(O)cc1`, the Potency was 27.4 µM (active).

Consider `Clc1ccc2nsnc2c1NC1=NCCN1`, for which the Potency result was “inactive”.

Consider `CCC(C)(C)C1CCCCC1OC(C)=O` (stereo not given), for which the Potency entry was “inactive”.

As to `Nc1ccc2c3c(cccc13)-c1ccccc1-2`, the Potency was 24.8 µM (active).

Consider `CC(C)n1nc(-c2cc3cc(O)ccc3[nH]2)c2c(N)ncnc21`, for which the Potency was 0.239 µM (active).

`COc1cc(-c2nc(NC(=O)c3cc4cc(C)cc(C)c4n3CC(=O)O)sc2CCC2CCCCC2)c(OC)cc1Cl`: the Potency is 25.2 µM (active).

Take `CCCC1O[C@@H]2C[C@H]3[C@@H]4CCC5=CC(=O)C=C[C@]5(C)[C@H]4[C@@H](O)C[C@]3(C)[C@]2(C(=O)CO)O1` (stereo not given in full): the Potency is 24.6 µM (active) and 43.6 µM (active).

With `CC(C)c1ccc2c(c1)CC[C@H]1[C@](C)(CN)CCC[C@]21C`, the Potency was 11 µM (active).

As for `CCC(Cl)C(Cl)C(Cl)CC(Cl)C(Cl)C(C)Cl` (stereo not given), the Potency entry is “inactive”.

`CN1CCC(Nc2ncc3ncnc(Nc4ccc(F)c(Cl)c4)c3n2)CC1`: the Potency was 10.7 µM (active).

For `Nc1c(Cl)cc(Cl)cc1Cl`, the Potency result is “inactive”.

In the case of `C[n+]1cc2c3c(ccc2c2ccc4cc5c(cc4c21)OCO5)OCO3`, the Potency was 0.522 µM (active).

With `COc1cccc2c1C(=O)c1c(O)c3c(c(O)c1C2=O)C[C@@](O)(C(=O)CO)C[C@@H]3O[C@H]1C[C@H](N)[C@H](O[C@@H]2CCCCO2)[C@H](C)O1`, the Potency is 0.239 µM (active).

Regarding `CNCc1cc(F)ccc1Oc1ccc(Cl)c(Cl)c1`, the Potency is 43.6 µM (active).

Turning to `CCCCCCCCCCCC[N+](C)(C)CCCCCCCCCCCC`, the Potency is 5.49 µM (active).

The record behind these values is PubChem BioAssay (Tox21).
